Compounds with a hit are over-represented: about 1.1% of the library has one in this group of screens.
NR5A2 inv ag: inverse agonists of human LRH-1 (NR5A2). O00482. HEK293T StAR-luciferase reporter, LRH-1 transfected, 24 h. inhibition, % at 3.6 µM. actives 0.13% (n = 360,000);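 active = inhibition above the mean inhibition of all tested compounds plus 3 SD, cut at about 73% in these data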;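 also: 0% = DMSO wells and 100% = reporter-only cells lacking LRH-1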
GalR3 antag: human GalR3 antagonism. inhibition, % at 3 µM. O60755. HEK293 GalR3-CNG cAMP membrane potential fluorescence; galR3 body fused to GalR1 C-terminus. actives 0.44% (n = 360,000). AID 651719;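 active = inhibition above the screen-wide average plus 3 SD, cut at about 13% in these data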;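 also: forskolin and galanin both at EC90 stimulate the cells; cAMP rise reported by CNG channel membrane potential dye signal; 0% = forskolin plus galanin with DMSO and 100% = forskolin alone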
Target sequence (O60755 1-299 limits assumed): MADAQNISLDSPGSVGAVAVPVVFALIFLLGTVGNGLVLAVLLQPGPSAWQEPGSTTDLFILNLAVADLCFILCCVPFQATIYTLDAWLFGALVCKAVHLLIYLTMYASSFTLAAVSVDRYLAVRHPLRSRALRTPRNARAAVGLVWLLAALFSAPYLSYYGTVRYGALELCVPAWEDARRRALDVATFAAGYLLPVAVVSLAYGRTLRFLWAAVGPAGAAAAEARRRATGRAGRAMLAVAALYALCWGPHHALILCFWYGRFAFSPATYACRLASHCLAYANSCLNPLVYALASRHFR
NCOA3 inh: human NCOA3 inhibition; Q9Y6Q9; inhibition, % at 3.6 µM; HEK293 GAL4-SRC3 luciferase reporter, luminescence; actives 0.17% (n = 360,000);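 active = inhibition above a per-campaign cutoff, the mean of all compounds plus 3 SD, cut at about 60% in these data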;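 also: 0% = DMSO-treated cells and 100% = gossypol-treated cells at 36 µM; higher means less SRC3-driven luciferase light from the GAL4 reporter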
COUP-TFII inh: inhibitors of human COUP-TFII (NR2F2); AID 686940; actives 0.7% (n = 370,000); inhibition, % at 8.6 µM; P24468; HEK293T NGFI-A luciferase reporter, luminescence;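 active = inhibition above a per-plate cutoff, mean inhibition of test wells between control levels plus 3 SD, cut at about 38% in these data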;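 also: cells cotransfected with COUP-TFII expression vector driving the NGFI-A reporter; 0% = median of COUP-TF2 test wells and 100% = reporter-only cells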
NCOA1 inh: inhibitors of human steroid receptor coactivator 1 (SRC1). Q15788. HEK293 GAL4-SRC1 luciferase reporter, luminescence. inhibition, % at 3.6 µM. actives 0.12% (n = 360,000). AID 588354;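 active = inhibition above the campaign mean plus 3 SD, with each screening campaign given its own cutoff, cut at about 60% in these data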;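 also: 0% = DMSO treated cells and 100% = gossypol at 36 µM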
SRC2 inh: inhibits human steroid receptor coactivator 2. HEK293 GAL4-SRC2 luciferase reporter, luminescence. actives 0.17% (n = 370,000). AID 651957. Q15596. inhibition, % at 9 µM;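 active = inhibition above the mean inhibition of all tested compounds plus 3 SD, set per campaign, cut at about 52% in these data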;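 also: 0% = DMSO treated cells and 100% = cells given Gossypol at 36 µM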
Gal4-VP16 ctr: VP16 inhibition counter-screen for COUP-TFII; shares compounds with COUP-TFII inh; HEK293 Gal4-VP16 luciferase reporter, luminescence; inhibition, % at 8.5 µM; actives 25% (n = 2,500); AID 687007; in the data active = inhibition above about 13%
NR2F2 inh conf: COUP-TFII (NR2F2) inhibition, confirmation assay; inhibition, % at 8.5 µM; actives 45% (n = 2,500); HEK293 NGFI-A luciferase reporter, luminescence; AID 687008; shares compounds with COUP-TFII inh;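 active = mean inhibition over three repeats above a set limit taken from the earlier primary screen, cut at about 38% in these data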;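 also: 100% = cells given the luciferase reporter alone without the COUP-TF2 vector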
* marks the source's active call; other numbers are inactive results; · = not tested or not shown.

SMILES | NR5A2 inv ag | GalR3 antag | NCOA3 inh | COUP-TFII inh | NCOA1 inh | SRC2 inh | Gal4-VP16 ctr | NR2F2 inh conf
Cc1cccc(C(=O)Nc2nc3ncccn3c2-c2ccc(F)c(F)c2)c1 | · | · | · | -5 | · | -10 | · | ·
COCC(C)n1c(C)cc(C(=O)CSc2nnnn2C2CCCC2)c1C (stereo unspecified) | -3 | -7 | 7 | 41* | -2 | 9 | -82 | 23
O=C(CN1CCN(C(=O)CNC(=O)c2ccc(-c3ccccc3)cc2)CC1)Nc1ccccc1Cl | 31 | -6 | 3 | 50* | 11 | -24 | -8 | 21
COc1ccc(-c2nsc3c(N4CCCCC4C)ncnc23)cc1 (stereo unspecified) | 86* | -4 | 89* | 97* | 89* | 82* | 88* | 104*
Cc1cc2c(NCc3ccccc3)ncnc2s1 | 26 | -4 | 24 | 49* | 30 | 29 | -4 | 26
Cc1nc2ccccc2cc1OCc1ccccc1 | 12 | -6 | -13 | 24 | -12 | 3 | · | ·
COc1ccc(CNc2ncnc3sccc23)cc1 | 34 | -10 | 28 | 49* | 8 | 32 | 1 | 39*
Cc1cc(OCC(C)CN2CCC(C(O)(c3ccccc3)c3ccccc3)CC2)ccc1Br (stereo unspecified) | · | · | · | 0 | · | 12 | · | ·
Cc1ccc(NC(=O)c2cccc3c2-c2ccccc2C3=O)c(C)c1 | · | · | · | 6 | · | 3 | · | ·
CCc1cc(-c2nnn(CCC3COCCO3)c2CC)ccc1-c1cn(Cc2ccccc2)nn1 (stereo unspecified) | 31 | -4 | -2 | 66* | 9 | 26 | -19 | 34
COc1ccc(Cl)cc1-c1cc(C(=O)Nc2ccc(C)c(NS(C)(=O)=O)c2)[nH]n1 | 8 | -5 | 2 | 38* | 14 | 25 | -10 | -4
N#Cc1c(F)cccc1NCc1cccnc1 | 0 | -10 | -10 | -11 | -24 | -12 | · | ·
COc1ccc(-c2nnc(SCc3c(F)cccc3F)n2N)cc1 | · | · | · | -40 | · | -40 | · | ·
CN(C(=O)OC(C)(C)C)c1ccc(-c2nc3ccccc3s2)cc1 | 85* | -5 | 87* | 97* | 86* | 85* | 87* | 107*
CN1C(=O)C2(C(C#N)=C(N)N(c3cc(Cl)cc(Cl)c3)C3=C2C(=O)CC(C)(C)C3)c2ccccc21 (stereo unspecified) | 14 | -8 | 38 | 44* | 22 | 24 | -17 | 30
CCCc1cc(-c2[nH]ncc2-c2ccc3c(c2)OCCCO3)c(O)cc1O | 14 | 4 | 0 | 11 | 2 | -14 | · | ·
CC(C)(C)C(=O)Nc1ccc(NC(=O)c2ccco2)nc1 | 75* | -8 | 78* | 84* | 79* | 82* | 78* | 95*
O=C(OC(c1ccccc1)c1nccc2ccccc12)c1ccccc1 (stereo unspecified) | 76* | -7 | 70* | 81* | 67* | 61* | 53* | 87*
CCc1ccc(CNCC(=O)N2CCC3(CC2)OCCO3)s1 | · | · | · | -10 | · | -33 | · | ·
CC1(C)C(=O)Nc2ccccc2N1C(=O)COC(=O)c1cc(S(C)(=O)=O)ccc1Cl | -19 | 0 | 4 | -11 | -14 | 7 | · | ·
O=C(Nc1ccc(N2CCN(C(=O)c3ccccc3)CC2)c(Cl)c1)c1ccc(Br)o1 | 12 | -5 | -13 | 40* | -1 | -14 | 4 | 20
COc1cc2cc(C(=O)Nc3ccc4c(c3)OCCO4)[nH]c2cc1OC | 46 | -5 | 55 | 48* | 54 | 40 | -47 | -9
COc1ccccc1C(=O)Nc1nc2ccccc2s1 | 66 | -11 | 74* | 91* | 71* | 86* | 78* | 97*
O=c1c2ccccc2[nH]n1[C@@H](Cc1ccccc1)Cn1cc(-c2ccc(-c3ccccc3)cc2)nn1 | · | · | · | -86 | · | -23 | · | ·
CCN(c1ccc(OC)cc1)c1ncnc2nc[nH]c12 | 22 | 4 | 49 | 38* | 66* | 49 | 3 | 17
SMILES | NR5A2 inv ag | GalR3 antag | NCOA3 inh | COUP-TFII inh | NCOA1 inh | SRC2 inh | Gal4-VP16 ctr | NR2F2 inh conf
COc1cccc2c1C(=O)c1c(O)c3c(c(O)c1C2=O)CC(O)(C(=O)CO)CC3OC1CC(N(C)C)C(O)C(C)O1 (stereo unspecified) | 97* | -4 | 85* | 45* | 79* | 58* | 28* | 27
CCc1c(-c2ccccc2F)ncn1Cc1cccc(-c2ccccc2)c1 | 29 | -8 | · | 44* | · | 2 | -7 | 7
Cc1c(C(=O)N2CCC(C)CC2)oc2ccc3c(c12)C(O)CC1(CCCCC1)O3 (stereo unspecified) | 3 | -8 | -14 | 38* | -55 | 11 | -4 | 5
CCN(CC)S(=O)(=O)c1ccc(NC(=O)Nc2cccc(C(F)(F)F)c2)cc1 | 19 | 1 | 25 | 75* | 9 | 49 | -7 | 7
Cc1ccc(-n2c(SCC(=O)c3ccc(F)cc3)nnc2-c2cccnc2)cc1 | · | · | · | 6 | · | 9 | · | ·
CCOC(=O)CC[C@@H]1CC[C@]2(CCCN(Cc3ccc(Cl)cc3)C2)O1 | · | · | · | -7 | · | -6 | · | ·
CCCCCCN1CCS(=O)(=O)N(Cc2ccc(C)cc2)C(C(=O)OC)C1 (stereo unspecified) | · | · | · | -5 | · | -8 | · | ·
Clc1ccc(-c2cccs2)nn1 | -1 | -3 | 19 | 5 | -6 | 1 | · | ·
COc1ccc(NC(=O)CN(C)CC(=O)Nc2ccc(C)c(S(=O)(=O)N3CCCCC3)c2)cc1 | -10 | -2 | 9 | 3 | 7 | 0 | · | ·
C[C@H](O)[C@@H]1CN2CCc3ccc(N4CCOCC4)cc3[C@@H]2C[C@@H]1N(C)CC1CCCCC1 | · | · | · | -13 | · | 18 | · | ·
COC(=O)[C@]12C[C@H](CC(=O)NCC3CCCCC3)C(=O)N(Cc3cccc4ccccc34)C1=C[C@H](C1CCCC1)O[C@@H]2C | · | · | · | 1 | · | 6 | · | ·
CCc1nc2ccc(C(=O)Nc3cc(-c4ccccc4)ccc3OC)cn2c1N(C)Cc1nccs1 | -14 | -5 | 15 | 50* | 13 | 9 | 6 | 21
CC(C)(C)c1ccc(S(=O)(=O)N2CCCC(C(=O)N3CCN(Cc4ccccc4)CC3)C2)cc1 (stereo unspecified) | · | · | · | 45* | · | 12 | 5 | 29
CC(COc1ccccc1)CN1CCC(C(O)(c2ccccc2)c2ccccc2)CC1 (stereo unspecified) | · | · | · | -2 | · | 4 | · | ·
Cc1c(P(=S)(c2ccccc2)c2ccccc2)[n+]2ccccc2n1C/C=C/c1ccccc1 | 47 | 0 | 49 | 38* | 29 | -43 | 5 | 4

Assay outcomes from PubChem BioAssay.
